# PubChem BioAssay AID1851 (National Center for Advancing Translational Sciences (NCATS), 2009)
# About 5,700 (36%) of roughly 16,000 compounds were called active. Not shown: some 24% with an inconclusive outcome. The list shows a part of the results. A number with no mark means an inactive call. The call rests on the fitted dose curve; in most records, active means well fitted curve in the direction sought with a large enough effect; inconclusive means small, poorly fitted or top-dose-only effect, or effect the other way; inactive means no such curve, though single readings can be large or run the other way.
# Target: Cytochrome P450 1A2 (Homo sapiens) (UniProt P05177)
# Assay: Cytochrome panel assay with activity outcomes
# Settings: recombinant CYP, pro-luciferin dealkylation, luminescence, p450-cyp1a2; series mostly up to 57.1 µM
# On the % scale 0 is the no-effect control and ±100 the full control effect.
# Sequence of Cytochrome P450 1A2 (Homo sapiens) (P05177 whole entry, looked up): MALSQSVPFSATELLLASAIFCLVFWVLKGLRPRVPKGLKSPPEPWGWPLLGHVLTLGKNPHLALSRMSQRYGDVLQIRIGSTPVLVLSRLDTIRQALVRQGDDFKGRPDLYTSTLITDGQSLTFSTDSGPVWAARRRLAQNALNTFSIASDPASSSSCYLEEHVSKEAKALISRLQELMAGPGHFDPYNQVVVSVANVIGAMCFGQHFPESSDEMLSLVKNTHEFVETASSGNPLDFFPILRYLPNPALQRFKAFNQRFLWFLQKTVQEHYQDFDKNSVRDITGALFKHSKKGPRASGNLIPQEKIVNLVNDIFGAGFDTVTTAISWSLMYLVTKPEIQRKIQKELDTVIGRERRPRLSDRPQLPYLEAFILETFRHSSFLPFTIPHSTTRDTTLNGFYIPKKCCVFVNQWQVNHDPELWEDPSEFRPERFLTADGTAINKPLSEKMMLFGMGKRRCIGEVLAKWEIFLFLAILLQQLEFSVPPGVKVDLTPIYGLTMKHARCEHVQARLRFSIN
Structure (SMILES),AC50,"activity, negative = inhibition"
O=C(Nc1cccc(F)c1)/C(=C\c1ccco1)NC(=O)c1cccs1,4.47 µM (active),–
C=C1C=C(Br)C2(OCCCO2)[C@H]2OC12 (some centres not stated),–,-2.64% [at 11.4 µM]
CCCc1nnc(SCC(=O)N2CCCCC2C)n1CCCOC (configuration not stated),inactive,–
COC(=O)Nc1nc2ccc(C(=O)c3cccs3)cc2[nH]1,0.794 µM (active),–
O=C(O)C[C@H]1OCC=C2C[N@@+]3([O-])CC[C@]45c6ccccc6N[C@@H]4[C@@H]1[C@H]2C[C@H]53,–,-14.3% [at 2.29 µM]
COC(=O)C/C=C\[C@@H](C)[C@@H](/C=N\O[C@@H](C)CN1CCCc2nc(C)c(C)cc21)OC,–,-0.522% [at 11.4 µM]
CCn1c(SCC(=O)c2ccccc2)nnc1-c1cccs1,3.55 µM (active),–
COc1ccc(C2c3c(ncn(CCN4CCOCC4)c3=N)Oc3ccc4ccccc4c32)cc1OC (configuration not stated),inactive,–
OC[C@@H]1O[C@@H](n2cnc3c(SCc4ccccc4)ncnc32)[C@@H](O)[C@H]1O,–,-17.2% [at 2.29 µM]
CCOC(=O)N/N=C1/C[C@@H](O)[C@@H](O)[C@@H]2[C@@H]3C(=O)N(Cc4ccccc4)C(=O)[C@H]3CC[C@H]12,–,-4.78% [at 11.4 µM]
CCNc1ncc2nc(-c3cc(F)cc(F)c3)c(=O)n(Cc3cccs3)c2n1,5.01 µM (active),–
Cc1ccc(OCC(=O)NNC(=O)c2cccnc2)cc1,inactive,–
COc1ccccc1CN1CCC2(CC1)CCN(S(=O)(=O)c1ccccc1)CC2,inactive,–
Cc1ccc(OCC(=O)NNC(=O)c2cc3ccccc3o2)cc1,inactive,–
Cn1c(SCC(=O)NC2CC2)nnc1-c1cccc(NC(=O)c2ccccc2F)c1,inactive,–
c1ccc2c(CC3=NCCN3)cccc2c1,inactive,–
COc1cccc(-n2ccnc2SCC(=O)Nc2nccs2)c1,1.26 µM (active),–
COC(=O)c1cccc(NC(=O)CCCOc2ccccc2)c1,0.891 µM (active),–
CN1CCN(c2ncc3nc(-c4cn(C)c5ccccc45)c(=O)n(CCC#N)c3n2)CC1,15.8 µM (active),–
Cc1noc(C)c1-c1nccc(NCc2ccccc2)n1,0.794 µM (active),–
COc1ccccc1-c1nccc(NCc2cnc(C)cn2)n1,12.6 µM (active),–
Cc1cccc(NC2(C(F)(F)F)N=C(c3ccccc3)NC2=O)n1 (configuration not stated),inactive,–
Cc1cc(C)n(-c2nc(NC(C)C)nc(NC(C)C)n2)n1,10 µM (active),–
Cc1cc(C(=O)Nc2ccc(N3CCOCC3)cc2)c2ccccc2n1,10 µM (active),–
CCCCN(CC)S(=O)(=O)N1CCC(C(=O)NCCCN2CCOCC2)CC1,inactive,–
CC(C)NC[C@H](O)c1ccc(NS(C)(=O)=O)cc1,inactive,–
Cc1cccc(CNc2ncncc2-c2ccccc2C)c1,2.51 µM (active),–
